PubChem BioAssay (NCATS)
Records with an inconclusive call do not appear. A call without a number means that no potency is given here. A number with no mark means an inactive call. The source made the active and inactive calls. The call rests on the fitted dose curve; in most records, active means well fitted curve in the direction sought with a large enough effect; inconclusive means small, poorly fitted or top-dose-only effect, or another doubt; inactive means no such curve, though single readings can be large; an effect the other way counts as inactive or inconclusive.

Columns and labels:
[1] = system: HEK293; test: Cytotoxic Profiling of Annotated Libraries Using Quantitative High-Throughput Screening (AID 1296008); conditions: Five cell lines viability, CellTiter-Glo ATP luminescence, 48-72 h; max response: hits give low values; further: nearly all actives have a fitted effect of over 60% in size
In short: (§1)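 Cytotoxicity was measured as CellTiter-Glo ATP luminescence, read after 10 min at room temperature. Compound treatment of the cells lasted 48 or 72 hr at 37 degrees Celsius in a qHTS format.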

[2] = system: HaCat; test: as above; conditions: Five cell lines viability, CellTiter-Glo ATP luminescence, 48-72 h; max response: hits give low values
In short: as §1

[3] = system: C33A; test: Primary qHTS to identify gynecologic anti-cancer compounds using libraries of approved drugs and bioactive compounds (AID 1345084); conditions: Gynecologic cancer cell panel viability, ATPlite luminescence, 48 h; series mostly up to 57.5 µM; further: nearly all actives have a fitted effect of over 55% in size
In short: (§2)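 Measured: luminescence after ATPlite addition (15 min, RT). Exposure: 48 h, 37 C, 5% CO2.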

[4] = system: CASKI; test: as above; conditions: Gynecologic cancer cell panel viability, ATPlite luminescence, 48 h; series mostly up to 57.5 µM
In short: as §2

[5] = system: Es-2; test: as above; conditions: Gynecologic cancer cell panel viability, ATPlite luminescence, 48 h; series mostly up to 57.5 µM
In short: as §2

[6] = system: HeLa; test: as above; conditions: Gynecologic cancer cell panel viability, ATPlite luminescence, 48 h; series mostly up to 57.5 µM
In short: as §2

[7] = system: JEG-3; test: as above; conditions: Gynecologic cancer cell panel viability, ATPlite luminescence, 48 h; series mostly up to 57.5 µM
In short: as §2

[8] = system: OV90; test: as above; conditions: Gynecologic cancer cell panel viability, ATPlite luminescence, 48 h; series mostly up to 57.5 µM
In short: as §2

[9] = system: PA-1; test: as above; conditions: Gynecologic cancer cell panel viability, ATPlite luminescence, 48 h; series mostly up to 57.5 µM
In short: as §2

[10] = system: CAOV3; test: as above; conditions: Gynecologic cancer cell panel viability, ATPlite luminescence, 48 h; series mostly up to 57.5 µM
In short: as §2

[11] = system: SKOV3; test: as above; conditions: Gynecologic cancer cell panel viability, ATPlite luminescence, 48 h; series mostly up to 57.5 µM
In short: as §2

[12] = system: NIH3T3; test: Cytotoxic Profiling of Annotated Libraries Using Quantitative High-Throughput Screening (AID 1296008); conditions: Five cell lines viability, CellTiter-Glo ATP luminescence, 48-72 h; max response: hits give low values; further: nearly all actives have a fitted effect of over 60% in size
In short: as §1

[13] = system: Hek293T; test: Primary qHTS to identify gynecologic anti-cancer compounds using libraries of approved drugs and bioactive compounds (AID 1345084); conditions: Gynecologic cancer cell panel viability, ATPlite luminescence, 48 h, control line for the selectivity index; series mostly up to 57.5 µM; further: nearly all actives have a fitted effect of over 55% in size
In short: as §2
Potency means the concentration at half of the fitted maximal effect.

**Q.** What does the source list for `CC(C)(C[C@@](O)(Cc1cc2ccncc2[nH]1)C(F)(F)F)c1cc(F)ccc1O`?
**A.** Potency [1]: 11.6 µM (active); max response [2]: -2.9%; Potency [3]: inactive; Potency [4]: inactive; Potency [5]: inactive; Potency [6]: inactive; Potency [7]: inactive; Potency [8]: inactive; Potency [9]: inactive

**Q.** What does the source list for `CC(C)NC(=O)COc1cccc(-c2nc(Nc3ccc4[nH]ncc4c3)c3ccccc3n2)c1`?
**A.** Potency [1]: 5.8 µM (active); max response [2]: -3.54%; Potency [10]: 25.1 µM (active); Potency [6]: 17.8 µM (active); Potency [7]: inactive; Potency [8]: inactive

**Q.** Which results are given for `C=C1CC2OC(=O)C(COC)C2C(OC(=O)/C(C)=C\C)CC2(C)OC1=CC2=O` (stereo not given)?
**A.** Potency [1]: 4.53 µM (active); max response [2]: -10.4%; Potency [10]: inactive; Potency [4]: inactive; Potency [6]: inactive; Potency [7]: inactive; Potency [8]: inactive; Potency [11]: inactive

**Q.** What does the source list for `CN(C)C(=O)NC1(c2ccccc2)CCN(CCC[C@]2(c3ccc(Cl)c(Cl)c3)CCCN(C(=O)c3ccccc3)C2)CC1`?
**A.** Potency [1]: 16.4 µM (active); Potency [12]: 20.6 µM (active); Potency [3]: inactive; Potency [10]: 20 µM (active); Potency [6]: inactive; Potency [7]: inactive

**Q.** `C[C@H](CN(C)C)Oc1nc(Nc2cc3cccc(Cl)c3cn2)cnc1C#N` was tested. Which Potency [1] did it give?
**A.** 1.3 µM (active)

**Q.** And the Potency [12]?
**A.** 2.06 µM (active)

**Q.** What about the Potency [3] of the same compound?
**A.** inactive

**Q.** And the Potency [10]?
**A.** inactive

**Q.** And the Potency [4]?
**A.** inactive

**Q.** What about the Potency [6] of the same compound?
**A.** inactive

**Q.** And the Potency [7]?
**A.** inactive

**Q.** And the Potency [8]?
**A.** inactive

**Q.** What about the Potency [9] of the same compound?
**A.** inactive

**Q.** And the Potency [11]?
**A.** 12.6 µM (active)

**Q.** How did the Potency [1] turn out when `NC(=O)c1cnc(N[C@@H]2CCCC[C@H]2N)nc1Nc1cccc(-n2nccn2)c1` was run?
**A.** 20.6 µM (active)

**Q.** And the Potency [2]?
**A.** 18.4 µM (active)

**Q.** What about the Potency [3] of the same compound?
**A.** inactive

**Q.** And the Potency [4]?
**A.** inactive

**Q.** And the Potency [5]?
**A.** inactive

**Q.** What about the Potency [6] of the same compound?
**A.** inactive

**Q.** What about the Potency [13] of the same compound?
**A.** inactive

**Q.** What about the Potency [7] of the same compound?
**A.** inactive

**Q.** For `O=S(=O)(NCc1cccc2ccccc12)c1cc(Cl)c(Oc2cccc(N3CCNCC3)c2)s1`, which Potency [1] is on record?
**A.** 10.3 µM (active)

**Q.** What about the Potency [12] of the same compound?
**A.** 14.6 µM (active)

**Q.** What about the Potency [3] of the same compound?
**A.** inactive

**Q.** And the Potency [4]?
**A.** inactive

**Q.** And the Potency [6]?
**A.** inactive

**Q.** And the Potency [7]?
**A.** inactive

**Q.** What about the Potency [8] of the same compound?
**A.** inactive

**Q.** `Cc1nc(NC(=O)N2CCC[C@H]2C(N)=O)sc1-c1ccnc(C(C)(C)C(F)(F)F)c1` was tested. Which Potency [1] did it give?
**A.** 16.4 µM (active)

**Q.** What about the Potency [2] of the same compound?
**A.** 3.66 µM (active)

**Q.** And the Potency [3]?
**A.** inactive

**Q.** And the Potency [5]?
**A.** inactive

**Q.** What about the Potency [6] of the same compound?
**A.** inactive

**Q.** And the Potency [13]?
**A.** inactive

**Q.** What about the Potency [7] of the same compound?
**A.** inactive

**Q.** What about the Potency [9] of the same compound?
**A.** inactive

**Q.** What about the Potency [11] of the same compound?
**A.** 12.6 µM (active)

**Q.** `Cc1cn(CCN2CCN(c3ccccc3-c3cc(C#N)cc(C(=O)NCCCN4CCCC4)c3)CC2)c2ccccc12` was tested. Which Potency [1] did it give?
**A.** 14.8 µM (active)

**Q.** And the Potency [12]?
**A.** 16.6 µM (active)

**Q.** What about the Potency [3] of the same compound?
**A.** inactive

**Q.** And the Potency [4]?
**A.** inactive

**Q.** And the Potency [5]?
**A.** inactive

**Q.** What about the Potency [6] of the same compound?
**A.** inactive

**Q.** And the Potency [13]?
**A.** inactive

**Q.** And the Potency [7]?
**A.** inactive

**Q.** And the Potency [9]?
**A.** inactive

**Q.** What about the Potency [11] of the same compound?
**A.** inactive

**Q.** Which Potency [1] does the source give for `Oc1cccc(C2NC(=S)Nc3cccc(F)c32)c1` (stereo not given) here?
**A.** 5.8 µM (active)

**Q.** And the Potency [2]?
**A.** 6.51 µM (active)

**Q.** What about the Potency [7] of the same compound?
**A.** 22.4 µM (active)

**Q.** And the Potency [8]?
**A.** inactive

**Q.** What does the source list for `COc1cccc(OCCCN)c1-c1cc(Nc2cnc(C#N)cn2)n[nH]1`?
**A.** Potency [1]: 0.0103 µM (active); Potency [12]: 0.0411 µM (active); Potency [10]: 14.1 µM (active); Potency [4]: inactive

**Q.** For `CN(C)CCN(Cc1ccccc1)C(=O)c1cc(-c2ccc(F)cc2)n2nc(C(C)(C)C)cc2n1`, which Potency [1] is on record?
**A.** 14.6 µM (active)

**Q.** What about the max response [2] of the same compound?
**A.** -107%

**Q.** And the Potency [3]?
**A.** inactive

**Q.** What about the Potency [4] of the same compound?
**A.** inactive

**Q.** And the Potency [5]?
**A.** inactive

**Q.** And the Potency [6]?
**A.** inactive

**Q.** And the Potency [13]?
**A.** inactive

**Q.** And the Potency [7]?
**A.** inactive

**Q.** What does the source list for `CC(C)(C)Oc1ccc(OCC2Cc3ccccc3CN2C(=O)c2cccc3ccccc23)cc1` (stereo not given)?
**A.** Potency [1]: 13 µM (active); max response [12]: -2.51%; Potency [3]: inactive; Potency [10]: inactive; Potency [4]: inactive; Potency [5]: inactive; Potency [6]: inactive; Potency [13]: inactive; Potency [7]: inactive; Potency [8]: inactive; Potency [9]: inactive

**Q.** With `CCC1C(=O)N(C)c2cnc(Nc3ccc(C(=O)NC4CCN(C)CC4)cc3OC)nc2N1C1CCCC1` (stereo not given) as the compound, how does the max response [1] read?
**A.** -124%

**Q.** And the Potency [12]?
**A.** 7.31 µM (active)

**Q.** What about the Potency [3] of the same compound?
**A.** 20 µM (active)

**Q.** And the Potency [4]?
**A.** 3.98 µM (active)

**Q.** What about the Potency [7] of the same compound?
**A.** 28.2 µM (active)

**Q.** And the Potency [9]?
**A.** 1.78 µM (active)

**Q.** And the Potency [11]?
**A.** 6.31 µM (active)

**Q.** What does the source list for `CN(C)CCCn1cc(C2=C(c3c[nH]c4ccccc34)C(=O)NC2=O)c2ccccc21`?
**A.** Potency [1]: 14.6 µM (active); max response [2]: -0.893%; Potency [5]: 28.2 µM (active); Potency [13]: 22.4 µM (active); Potency [7]: inactive

**Q.** How did the Potency [1] turn out when `NCC1CCN(c2nccc(-c3ccc4ccccc4c3)n2)CC1` was run?
**A.** 11.6 µM (active)

**Q.** What about the Potency [2] of the same compound?
**A.** 6.51 µM (active)

**Q.** What about the Potency [3] of the same compound?
**A.** 28.2 µM (active)

**Q.** And the Potency [10]?
**A.** 28.2 µM (active)

**Q.** And the Potency [5]?
**A.** inactive

**Q.** What about the Potency [6] of the same compound?
**A.** 14.1 µM (active)

**Q.** And the Potency [7]?
**A.** inactive

**Q.** And the Potency [8]?
**A.** inactive

**Q.** And the Potency [9]?
**A.** 14.1 µM (active)

**Q.** And the Potency [11]?
**A.** 22.4 µM (active)

**Q.** Which Potency [1] does the source give for `C=C(C)C(=O)OC1CC(CO)CCC/C(CO)=C/C2OC(=O)C(=C)C21` (stereo not given) here?
**A.** 7.18 µM (active)

**Q.** What about the max response [2] of the same compound?
**A.** 1.02%

**Q.** And the Potency [3]?
**A.** inactive

**Q.** And the Potency [10]?
**A.** inactive

**Q.** What about the Potency [4] of the same compound?
**A.** inactive

**Q.** And the Potency [6]?
**A.** inactive

**Q.** And the Potency [7]?
**A.** inactive

**Q.** And the Potency [8]?
**A.** inactive

**Q.** What about the Potency [11] of the same compound?
**A.** inactive

**Q.** What does the source list for `COc1ccccc1S(=O)(=O)Nc1ccc2c(c1)CN(C)C(=O)N2`?
**A.** Potency [1]: 6.51 µM (active); max response [2]: 2.92%; Potency [3]: inactive; Potency [10]: inactive; Potency [4]: inactive; Potency [13]: inactive; Potency [7]: inactive; Potency [8]: inactive; Potency [9]: inactive
